SMILES strings stand for the structures. In all, about 48,000 compounds went through this assay and about 13,000 (27%) showed an effect of 50% or more. The list shows a part of the results.

The test system of the experiment is Wolbachia pipientis. Briefly: Anti-Wolbachia Cell-Based Screen. In kind it is functional. Details: scale not given: in the data most compounds retested in dose-response had high values. To be noted: 5 µM.
For `O=C([C@H]1C[C@@H]2CN(c3ncc(F)cn3)C[C@H]1O2)N1CCOCC1`, the “Percent Effect” value was 99.35%.
As to `O=C(CCC(=O)N1CCOCC1c1ccccc1)c1cccs1` (stereo unspecified), the “Percent Effect” value is -0.4955%.
On to `CC(C)c1nccn1CCCNC(=O)c1ccc(-c2cn[nH]c2)nc1`, for which the “Percent Effect” value was -8.447%.
In the case of `COc1ccc(-c2noc(C3CC(C(C)C)=NO3)n2)cc1` (stereo unspecified) it was -24.09%.
`COc1nc2ccn(CCc3cc(O)nc(C)n3)c(=O)c2cc1C#N`: the “Percent Effect” value is given as -7.353%.
For `CN(C)C(=O)[C@H]1CCS(=O)(=O)[C@@H]2CN(c3ncccn3)C[C@H]12`, the “Percent Effect” value is reported as 99.37%.
As for `O=C(C1CCOC1)N1CCc2ncc(CNc3ccccn3)n2CC1` (stereo unspecified), the “Percent Effect” value is listed as -18.08%.
Regarding `CC1c2ncc(CN3CCN(C)CC3)n2CCN1Cc1ccsc1.O=C(O)C(F)(F)F.O=C(O)C(F)(F)F.O=C(O)C(F)(F)F` (stereo unspecified), the “Percent Effect” value was 104.7%.
On to `COC(=O)[C@H]1CN(C(C)=O)CCN1C(C)=O`, for which the “Percent Effect” value was -4.652%.
Turning to `Cc1nc[nH]c1C(=O)N1CC[C@@H](NC(=O)c2ccccn2)[C@H](O)C1`, the “Percent Effect” value is -7.66%.
For the compound `Cc1nccc(-c2ccccc2)c1C(=O)N1CCC2(CC(=O)NC2=O)C1` (stereo unspecified), the “Percent Effect” value is on record as -6.27%.
In the case of `COC(=O)c1ccc(C(=O)NCc2ccc(Br)cc2)cn1` it was 0.8592%.
Next, `CNC(=O)c1ccc(C2CN(C(=O)c3c[nH]nc3C)CCO2)nc1` (stereo unspecified): 101.4%.
In the case of `CCO[C@@H]1CCN(C(=O)c2ccnnc2)[C@@H]1Cc1cnn(C)c1` it was -9.757%; in that of `Cc1cc(C)nc(Nc2cccc(C3CCCN(CC4CC4)C3)n2)n1` (stereo unspecified), 109.6%; in that of `COc1ccc(OCC(=O)NS(=O)(=O)c2ccc(Br)s2)cc1`, 71.28%.
With `COc1ccc(C)cc1CN1CCCC1Cn1nc(C)nc1C` (stereo unspecified), the “Percent Effect” value worked out at 2.525%.
Consider `Cc1ncsc1C(=O)N1CCCC(c2nccn2Cc2cscn2)C1` (stereo unspecified), for which the “Percent Effect” value is -18.71%.
In the case of `Cc1ccc(CCNc2ncc(C)c(-c3ccnn3C)n2)s1`, the “Percent Effect” value was -9.646%.
For `O=C(O)C(F)(F)F.O=C(O)C(F)(F)F.c1ccc(CN2CCc3nnc(CN4CCCCC4)n3CC2)nc1`, the “Percent Effect” value is on record as -3.311%.
On to `CCOC1CC2(CCN(C(=O)Cc3ccccn3)CC2)C1.O=C(O)C(F)(F)F`, for which the “Percent Effect” value came to -13.33%.
On to `Nc1ncccc1C(=O)NCc1cccc(Br)c1`, for which the “Percent Effect” value is recorded as 158%.
With `C[C@H]1CN(c2ccccn2)C[C@@]12CCN(c1cccnc1)C2=O.O=C(O)C(F)(F)F.O=C(O)C(F)(F)F`, the “Percent Effect” value was 96.67%.
On to `O=C(Cc1cccs1)N1CCOCC1c1ccccc1` (stereo unspecified), for which the “Percent Effect” value is on record as -1.023%.
As for `Cc1ccc(C)n1-c1ccc(C(=O)NCCNc2ncccn2)cc1`, the “Percent Effect” value is given as 4.736%.
For `Fc1ccc(-c2nnc(CN3CCn4c(nnc4C4CC4)C3)o2)cc1`, the “Percent Effect” value is recorded as -8.144%.
Consider `Cl.NC(C(=O)N1CCSc2ccccc2C1)c1ccccc1` (stereo unspecified), for which the “Percent Effect” value stood at 93.09%.
For the compound `O=C(CN1CC(n2cccn2)C1)NCCC1=CCCCC1`, the “Percent Effect” value is reported as 104.9%.
Take `Cc1cccc(C2(C(=O)NS(=O)(=O)c3cnn(C)c3)CCCC2)c1`: the “Percent Effect” value is -9.611%.
Regarding `c1ccc(CN2CCC(NCCSc3ncn[nH]3)C2)cc1` (stereo unspecified), the “Percent Effect” value was 12.73%.
Regarding `Cc1nc(CN2CCCN(C(=O)COCC3CC3)CC2)cs1`, the “Percent Effect” value is on record as 18.11%.
Next, `Cn1cc(C2COC3(CCN(C(=O)Cc4ccccc4)CC3)C2)cn1` (stereo unspecified): 95.06%; `CC(C)n1cnc2c(-c3cccnc3)nc(C3CCNCC3)cc21.Cl.Cl`: -47.69%.
`CC(C)c1ncc2c(n1)CN(Cc1nc(-c3ccco3)no1)CC2`: the “Percent Effect” value was 103.4%.
Consider `Cc1ccc2nc3n(c2c1)[C@@H](CNC(=O)c1ccncc1)COC3`, for which the “Percent Effect” value is -11.4%.
Take `CC(=O)N(C)CC(=O)Nc1cc(C(F)(F)F)c[nH]c1=O`: the “Percent Effect” value is given as -5.133%.
Consider `CS(=O)(=O)c1cccc(C(=O)NCC2Cc3ccccc3O2)c1` (stereo unspecified), for which the “Percent Effect” value is -50.83%.
Turning to `CCOC(=O)N1CCN(C(=O)c2cc(-c3ccccc3F)on2)CC1`, the “Percent Effect” value is 1.064%.
On to `CCC1(c2ccc(NS(=O)(=O)c3ccc(Cl)s3)cc2)CCC(=O)NC1=O` (stereo unspecified), for which the “Percent Effect” value worked out at 13.42%.
Next, `O=C(Nc1nncs1)N(Cc1cccc(F)c1)C1CC1`: -1.833%; `COc1ccc(-c2cc[nH]n2)cc1CNC1CCCC1`: -3.837%.
`Cc1cc(NCCCNS(C)(=O)=O)nc2ccccc12`: the “Percent Effect” value is given as -15.92%.
Take `CCC(=O)NCC(=O)NCC(C)(C)c1cccc(Br)c1`: the “Percent Effect” value amounted to 13.04%.
Consider `O=C(c1cn(CCN2CCCCC2)nn1)N1CCSCC1`, for which the “Percent Effect” value is 10.37%.
Take `CC(C)C(=O)N1CCC2(CCN2CC2CC2)C1.O=C(O)C(F)(F)F` (stereo unspecified): the “Percent Effect” value was -2.181%.
Next, `O=C(NC[C@H]1OC[C@@H](NC(=O)C2CCCC2)[C@@H]1O)c1ccncc1`: 0%.
Regarding `O=C(C1CCOC1)N1CCC(Cn2cc(-c3ccsc3)nn2)CC1` (stereo unspecified), the “Percent Effect” value is given as -11.04%.
As for `CCN(Cc1c(F)cccc1F)Cn1nc(C)c2c(C)onc2c1=O`, the “Percent Effect” value is given as 127.8%.
On to `Oc1nnc(-c2ccccc2)c2sc(N3CCCCC3)nc12`, for which the “Percent Effect” value is reported as -2.363%.
In the case of `CN(Cc1cccnc1)C1CC2(CCN(c3ncccn3)CC2)C1.O=C(O)C(F)(F)F.O=C(O)C(F)(F)F`, the “Percent Effect” value stood at 96.99%.
In the case of `Cc1cccc(CNC[C@H]2COCc3nc4cccnc4n32)n1` it was -11.24%.
With `CCN(CC(C)C#N)C(=O)CNc1ccc(C(N)=O)c(C)c1` (stereo unspecified), the “Percent Effect” value came to 94.3%.
As for `CN(C)CCNC(=O)c1cc2n(n1)CCN(C(=O)CC(C)(C)C)C2`, the “Percent Effect” value is 4.361%.
Consider `O=C(NC[C@H]1CC[C@H](c2ccnc3ncnn32)CC1)C1CC1`, for which the “Percent Effect” value stood at 132.8%.
Regarding `Cc1cc(C)c(C#N)c(NCCn2cnnc2C(C)C)n1`, the “Percent Effect” value came to 112.6%.
Take `CN(C(=O)C1CSCN1S(=O)(=O)c1ccc(F)cc1)C1CC1` (stereo unspecified): the “Percent Effect” value was determined as 5.468%.
Next, `CCn1ccnc1CN1CCN(c2ncnc3ccsc23)CC1C` (stereo unspecified): 11.61%; `O=C(NCC1CC1)C1CN(C(=O)c2ccco2)CC12CCOCC2` (stereo unspecified): -3.478%; `CCNc1ncc(C2CC(=O)Nc3c2cnn3Cc2ccncc2)cn1` (stereo unspecified): 0.3044%.
Regarding `CCn1ccc(CN(C)C(=O)CSc2nnc(N)s2)n1`, the “Percent Effect” value was 5.02%.
On to `COC(=O)c1ccc(N2CCN(C(=O)C3CC3)C(C)C2)cc1` (stereo unspecified), for which the “Percent Effect” value worked out at -9.327%.
Consider `CC(c1nccs1)N(C)Cc1ccc(CCC(C)(C)O)cc1` (stereo unspecified), for which the “Percent Effect” value is -1.522%.
Regarding `CCS(=O)(=O)N1CCC2(CCCN(c3ncc(F)cn3)C2)C1` (stereo unspecified), the “Percent Effect” value is -3.984%.
For `CCc1ccc(CN2CCC3(CC2)C(=O)N(C)CCN3CC)cc1`, the “Percent Effect” value is -23.08%.
Regarding `COc1c(CNCc2cccc(CS(C)(=O)=O)c2)c(C)nn1C`, the “Percent Effect” value is given as -2.544%.
With `COCCC(=O)N1Cc2cnc(Cc3ccc(OC)cc3)nc2C1`, the “Percent Effect” value was -12.22%.
Consider `O=C(c1ccoc1)N1CCc2c(COCc3ccncc3)cncc2C1`, for which the “Percent Effect” value is listed as -1.129%.
In the case of `CN1CCCCC12Cc1ccccc1CN(C(=O)C1CCCC1)C2` (stereo unspecified) it was 124.9%; in that of `Cc1ccc(NC(=O)C2CSCN2C(=O)c2cc[nH]n2)c(C)c1` (stereo unspecified), 9.143%.
Next, `Cc1ccc2nc(CN3CCCCC3C(=O)N3CCOCC3)cn2c1` (stereo unspecified): 89.82%.
Consider `CN1CCN(Cc2cccnc2)C2(CCN(C3CCOCC3)C2)C1=O.O=C(O)C(F)(F)F.O=C(O)C(F)(F)F.O=C(O)C(F)(F)F` (stereo unspecified), for which the “Percent Effect” value worked out at 4.033%.
As to `CN(C)CCNCC1(O)CCCN(Cc2cccc(F)c2F)C1=O` (stereo unspecified), the “Percent Effect” value is recorded as -8.676%.
Take `CCN1CC(C(=O)N2CCC(Oc3ccccc3Cl)CC2)CC1=O` (stereo unspecified): the “Percent Effect” value is recorded as 19.99%.
With `COc1ccc(F)cc1Cn1nc(C(N)=O)ccc1=O`, the “Percent Effect” value is given as 1.725%.
Turning to `COCc1noc(-c2nn(-c3ccc(F)c(F)c3)c3c2CCC3)n1`, the “Percent Effect” value came to -11.94%.
In the case of `Cc1ccc(N2N=C(C(N)=O)S(=O)(=O)c3cccnc32)cc1`, the “Percent Effect” value is 70.93%.

The values are drawn from ChEMBL document CHEMBL3988442, “University of Dundee, Small-Polar-MMV Screening Library” (2021).
